Bioassay records deposited in PubChem by several laboratories.
MEKK2 mut-MEK5 = signal of MEK5 binding to mutant human MEKK2 PB1 domain | bead flow cytometry, Alexa488-MEK5 binding to MEKK2 mutant | percent response, % at 10 µM | actives 0.35% (n = 290,000); in the data active = percent response above about 24%, passing the limit was not always enough
UBC13 inh = human UBC13 polyubiquitination inhibition; P61088; AID 485273; UBC13 polyubiquitin chain formation, TR-FRET; inhibition, % at 20 µM; actives 0.47% (n = 330,000); in the data active = inhibition above about 45%, passing the limit was not always enough
Target sequence (P61088 whole entry, looked up): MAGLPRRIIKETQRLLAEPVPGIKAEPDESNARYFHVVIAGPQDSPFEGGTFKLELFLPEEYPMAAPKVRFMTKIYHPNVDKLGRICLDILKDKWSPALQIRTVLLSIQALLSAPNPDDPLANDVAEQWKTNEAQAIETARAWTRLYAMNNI
Rce1 inhib = yeast Ras-converting enzyme inhibition; yeast membranes, quenched prenylated peptide cleavage fluorescence; calls only; actives 0.27% (n = 290,000); AID 2563;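 active = fall in fluorescence gain of 50% or more versus controls, with final raw signal at or below 3038400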;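 also: plate controls were neutral control wells for no effect and wells lacking membranes for full effect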
Target sequence (Q03530 whole entry, looked up): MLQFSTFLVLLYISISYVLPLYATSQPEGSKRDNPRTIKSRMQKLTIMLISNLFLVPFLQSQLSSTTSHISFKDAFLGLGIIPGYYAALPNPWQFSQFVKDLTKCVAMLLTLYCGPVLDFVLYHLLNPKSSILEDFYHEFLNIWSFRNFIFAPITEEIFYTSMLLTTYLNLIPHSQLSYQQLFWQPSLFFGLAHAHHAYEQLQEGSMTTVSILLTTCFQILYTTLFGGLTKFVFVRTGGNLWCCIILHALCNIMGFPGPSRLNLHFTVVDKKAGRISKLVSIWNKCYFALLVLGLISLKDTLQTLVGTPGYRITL
MEKK3 PB1 HTS = raises or lowers MEK5 binding to the human MEKK3 PB1 domain. Q99759. bead-based flow cytometry, Alexa488-MEK5 binding to MEKK3; actives lie on both sides; 0 = blocked by unlabeled MEK5, 100 = vehicle. binding response (% of control), % at 10 µM. actives 1.4% (n = 290,000);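 active = binding response more than 3 SD above or below the average of its plate-row segment, actives on both sides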;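 also: Alexa488 bead fluorescence after subtracting the streptavidin-only scavenger bead signal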
MEKK2 WT-MEK5 = raises or lowers MEK5 binding to wildtype human MEKK2 PB1 domain. actives 1.1% (n = 290,000). binding response (% of control), % at 10 µM. bead flow cytometry, Alexa488-MEK5 binding to MEKK2 WT; actives lie on both sides; in the data active = binding response below about 67% or above about 130%
MEKK2wt confirm = raises or lowers MEK5 binding to wildtype human MEKK2, retest; bead flow cytometry, Alexa488-MEK5 binding to MEKK2 WT; actives lie on both sides; AID 1892; actives 2.4% (n = 5,900); shares compounds with MEKK3 PB1 HTS; binding response (% of control), % at 10 µM; in the data active = binding response below about 16% or above about 210%; inactive = in between
MEKK2mut confirm = signal of MEK5 binding to mutant human MEKK2, retest; shares compounds with MEKK3 PB1 HTS; bead flow cytometry, Alexa488-MEK5 binding to MEKK2 mutant; percent response, % at 10 µM; actives 2% (n = 5,900); AID 1893; in the data active = percent response mostly above about 71%, no sharp cut-off; inactive = mostly below about 38%;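 also: higher means compound restores mutant binding toward wildtype level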
MEKK3-MEK5 inh = MEKK3-MEK5 PB1 inhibition, single concentration confirmation; actives 1.8% (n = 5,900); bead flow cytometry, Alexa488-MEK5 binding to MEKK3; hits give low values; shares compounds with MEKK3 PB1 HTS; binding response (% of control), % at 10 µM; AID 1894;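 active = binding response below 72% of control, or above a set upper limit, though filed actives all read lower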;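 also: 100% = DMSO only wells and 0% = binding blocked by excess unlabeled MEK5; lower values mean stronger disruption of MEK5 binding to MEKK3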
* hit, by the source's call; [ ] = dose if it differs, or a comment. An excerpt weighted towards active compounds, which were near 2.5% of everything screened.

What do the screens show for `CC(Oc1ccccc1)C(=O)NNC(=O)c1ccccn1` (configuration not stated)?
MEKK2 mut-MEK5: -4.0; UBC13 inh: 5.3; Rce1 inhib: inactive; MEKK3 PB1 HTS: 100.0; MEKK2 WT-MEK5: 99.0

What do the screens show for `Cc1cc(Nc2ccc(C)c(Cl)c2)nc(N2CCOCC2)n1`?
MEKK2 mut-MEK5: 26.0; UBC13 inh: 11.4; Rce1 inhib: inactive; MEKK3 PB1 HTS: 130.0*; MEKK2 WT-MEK5: 123.0; MEKK2wt confirm: 106.0; MEKK2mut confirm: -3.0; MEKK3-MEK5 inh: 102.0

How did CN(CC(=O)NCc1ccncc1)S(=O)(=O)c1ccc2ccccc2c1 do in these assays?
MEKK2 mut-MEK5: 0.0; UBC13 inh: 2.7; Rce1 inhib: inactive; MEKK3 PB1 HTS: 129.0*; MEKK2 WT-MEK5: 111.0; MEKK2wt confirm: 104.0; MEKK2mut confirm: 4.0; MEKK3-MEK5 inh: 101.0

How did CCCOP(=O)(c1ccccc1)c1ccccc1 do in these assays?
MEKK2 mut-MEK5: 0.0; UBC13 inh: 2.2; Rce1 inhib: inactive; MEKK3 PB1 HTS: 141.0*; MEKK2 WT-MEK5: 106.0; MEKK2wt confirm: 97.0; MEKK2mut confirm: -6.0; MEKK3-MEK5 inh: 99.0

Results for Cc1cccc(CCN2C(N(C)C)=NC[C@@H]2Cc2ccccc2)c1 ?
UBC13 inh: 3.6

Results for Cc1ccccc1-n1c(C)nnc1SCC(=O)NNC(=O)c1ccccc1 ?
MEKK2 mut-MEK5: 0.0; UBC13 inh: -14.4; Rce1 inhib: inactive; MEKK3 PB1 HTS: 148.0*; MEKK2 WT-MEK5: 104.0; MEKK2wt confirm: 93.0; MEKK2mut confirm: 1.0; MEKK3-MEK5 inh: 95.0

Results for Cc1ccc(C)c(NC(=S)N2CCC(NC(=O)c3ccco3)CC2)c1 ?
MEKK2 mut-MEK5: -1.0; UBC13 inh: -7.1; MEKK3 PB1 HTS: 99.0; MEKK2 WT-MEK5: 95.0

What do the screens show for `O=C(NNC(=O)C(c1ccccc1)c1ccccc1)c1cccs1`?
MEKK2 mut-MEK5: 16.0; UBC13 inh: 1.9; Rce1 inhib: inactive; MEKK3 PB1 HTS: 114.0; MEKK2 WT-MEK5: 114.0

Results for O=C(COC(=O)c1ccccc1C(=O)c1ccccc1)NCCc1ccc(Cl)cc1Cl ?
MEKK2 mut-MEK5: -2.0; UBC13 inh: 2.0; Rce1 inhib: inactive; MEKK3 PB1 HTS: 130.0*; MEKK2 WT-MEK5: 96.0; MEKK2wt confirm: 102.0; MEKK2mut confirm: -3.0; MEKK3-MEK5 inh: 101.0

Results for O=C(Nc1cccc2ccccc12)NC1Cc2ccccc2C1 ?
MEKK2 mut-MEK5: -10.0; UBC13 inh: 4.3; Rce1 inhib: inactive; MEKK3 PB1 HTS: 73.0*[inhibitor]; MEKK2 WT-MEK5: 82.0; MEKK2wt confirm: 111.0; MEKK2mut confirm: 3.0; MEKK3-MEK5 inh: 98.0

Results for Cc1cc(-c2ccccc2)c2c(n1)sc1c(O)cc(=O)[nH]c12 ?
MEKK2 mut-MEK5: -5.0; UBC13 inh: 3.6; Rce1 inhib: inactive; MEKK3 PB1 HTS: 93.0; MEKK2 WT-MEK5: 95.0

How did O=c1[nH]ncc(N/N=C\c2ccncc2)c1Cl do in these assays?
MEKK2 mut-MEK5: 5.0; UBC13 inh: -26.8; Rce1 inhib: inactive; MEKK3 PB1 HTS: 136.0*; MEKK2 WT-MEK5: 118.0; MEKK2wt confirm: 87.0; MEKK2mut confirm: -11.0; MEKK3-MEK5 inh: 88.0

What do the screens show for `C=CCSc1ncnc2sc(C)c(C)c12`?
MEKK2 mut-MEK5: -2.0; UBC13 inh: -2.3; Rce1 inhib: inactive; MEKK3 PB1 HTS: 95.0; MEKK2 WT-MEK5: 92.0

Results for NC(=O)COC(=O)CSc1ccc2ccccc2c1 ?
MEKK2 mut-MEK5: -1.0; UBC13 inh: -7.0; Rce1 inhib: inactive; MEKK3 PB1 HTS: 106.0; MEKK2 WT-MEK5: 99.0

How did C=CCN1C(=O)/C(=c2\sc3nc(=O)c(Cc4ccccc4)nn3c2=O)c2ccccc21 do in these assays?
MEKK2 mut-MEK5: -2.0; UBC13 inh: -16.5; Rce1 inhib: inactive; MEKK3 PB1 HTS: 95.0; MEKK2 WT-MEK5: -4.0*[inhibitor]; MEKK2wt confirm: 89.0; MEKK2mut confirm: -2.0; MEKK3-MEK5 inh: 91.0

What do the screens show for `Cc1ccc(S(=O)(=O)Nc2cc(C)on2)cc1`?
MEKK2 mut-MEK5: -2.0; UBC13 inh: -7.3; MEKK3 PB1 HTS: 104.0; MEKK2 WT-MEK5: 102.0

Results for CN(C)CCN(C(=O)c1cccc2ccccc12)c1nc2cc3c(cc2s1)OCO3 ?
MEKK2 mut-MEK5: 23.0; UBC13 inh: 1.6; Rce1 inhib: inactive; MEKK3 PB1 HTS: 111.0; MEKK2 WT-MEK5: 137.0*; MEKK2wt confirm: 137.0; MEKK2mut confirm: 21.0; MEKK3-MEK5 inh: 103.0

What do the screens show for `COc1ccc(N2CCN(C(=O)CNC(=O)c3ccco3)CC2)cc1`?
MEKK2 mut-MEK5: 6.0; UBC13 inh: -1.7; Rce1 inhib: inactive; MEKK3 PB1 HTS: 108.0; MEKK2 WT-MEK5: 113.0

Results for O=C(O)CC1(CC(=O)Nc2cc(F)ccc2Cl)CCCCC1 ?
MEKK2 mut-MEK5: 28.0; UBC13 inh: 4.7; Rce1 inhib: inactive; MEKK3 PB1 HTS: 134.0*; MEKK2 WT-MEK5: 131.0; MEKK2wt confirm: 97.0; MEKK2mut confirm: -2.0; MEKK3-MEK5 inh: 99.0

Results for CCNC(=S)NNc1nc(N2CCCCC2)nc(N2CCOCC2)n1 ?
MEKK2 mut-MEK5: -3.0; UBC13 inh: 2.2; Rce1 inhib: inactive; MEKK3 PB1 HTS: 95.0; MEKK2 WT-MEK5: 92.0

How did CCNC(=O)NC(=O)C(C)On1nnc2ccc(S(=O)(=O)N(CC)CC)cc21 (configuration not stated) do in these assays?
MEKK2 mut-MEK5: 1.0; UBC13 inh: -3.8; Rce1 inhib: inactive; MEKK3 PB1 HTS: 150.0*; MEKK2 WT-MEK5: 106.0; MEKK2wt confirm: 98.0; MEKK2mut confirm: 2.0; MEKK3-MEK5 inh: 101.0

What do the screens show for `Cc1nc([N+](=O)[O-])nn1C12CC3CC(CC(Cl)(C3)C1)C2`?
MEKK2 mut-MEK5: 1.0; UBC13 inh: 0.5; Rce1 inhib: inactive; MEKK3 PB1 HTS: 106.0; MEKK2 WT-MEK5: 100.0

Results for COc1cccc(N/C(SCc2ccccc2C)=C(/C#N)C(=O)NCc2cccs2)c1 ?
MEKK2 mut-MEK5: -1.0; UBC13 inh: -6.4; Rce1 inhib: inactive; MEKK3 PB1 HTS: 130.0*; MEKK2 WT-MEK5: 97.0; MEKK2wt confirm: 83.0; MEKK2mut confirm: -21.0; MEKK3-MEK5 inh: 84.0

What do the screens show for `CCCc1nnc(SCC(=O)NC2CCCC2)n1CCOC`?
MEKK2 mut-MEK5: 5.0; UBC13 inh: 2.9; Rce1 inhib: inactive; MEKK3 PB1 HTS: 102.0; MEKK2 WT-MEK5: 101.0
